# Measured values taken from PubChem BioAssay (NCATS).
# Several values for one entry are separate records, joined by “and”; a condition that tells them apart may be missing. Equal values may be shown once. Results filed as inconclusive are left out. Where a call stands in place of a potency, no number is given. More than one record can exist for a structure, and the calls need not agree. Activity calls are given as the source filed them. Unless noted, the call rests on the fitted dose curve.
# Legend:
# [1] = biological target: Bile acid receptor (Homo sapiens) (UniProt Q96RI1); test: qHTS assay for small molecule antagonists of farnesoid X receptor signaling (AID 588526)
# Chain of Bile acid receptor (Homo sapiens) (Q96RI1 whole entry, looked up): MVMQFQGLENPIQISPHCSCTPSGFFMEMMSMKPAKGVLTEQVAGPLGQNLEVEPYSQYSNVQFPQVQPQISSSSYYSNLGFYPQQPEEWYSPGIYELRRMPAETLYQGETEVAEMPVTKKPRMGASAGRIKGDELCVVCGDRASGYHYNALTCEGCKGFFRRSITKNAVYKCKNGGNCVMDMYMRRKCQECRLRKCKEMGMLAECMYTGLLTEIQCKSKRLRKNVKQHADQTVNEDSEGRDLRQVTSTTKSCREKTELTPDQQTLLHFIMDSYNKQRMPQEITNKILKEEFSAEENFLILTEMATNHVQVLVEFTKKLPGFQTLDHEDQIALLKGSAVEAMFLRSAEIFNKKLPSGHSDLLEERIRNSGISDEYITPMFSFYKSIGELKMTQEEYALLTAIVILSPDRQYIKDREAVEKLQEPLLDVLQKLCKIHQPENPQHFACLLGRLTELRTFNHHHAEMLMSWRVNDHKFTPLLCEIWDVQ
# How it was run: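 Antagonist mode: titrated compounds tested against chenodeoxycholic acid stimulation (normalized to 50 uM CDCA and DMSO) in GeneBLAzer HEK293T cells for 16 h. Beta-lactamase read by CCF4 fluorescence; IC50 from Hill fits.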
# [2] = biological target: Glucocorticoid receptor (Homo sapiens) (UniProt P04150); test: qHTS assay for small molecule agonists of glucocorticoid receptor signaling (AID 588532; active means well fitted curve in the direction sought with a large enough effect in the signal ratio, with a control signal flat; the % refers to the signal ratio); details: HeLa MMTV-bla, beta-lactamase ratio, agonist, 18 h; stronger effect = higher value; percent of dexamethasone control, DMSO zero
# Chain of Glucocorticoid receptor (Homo sapiens) (P04150 whole entry, looked up): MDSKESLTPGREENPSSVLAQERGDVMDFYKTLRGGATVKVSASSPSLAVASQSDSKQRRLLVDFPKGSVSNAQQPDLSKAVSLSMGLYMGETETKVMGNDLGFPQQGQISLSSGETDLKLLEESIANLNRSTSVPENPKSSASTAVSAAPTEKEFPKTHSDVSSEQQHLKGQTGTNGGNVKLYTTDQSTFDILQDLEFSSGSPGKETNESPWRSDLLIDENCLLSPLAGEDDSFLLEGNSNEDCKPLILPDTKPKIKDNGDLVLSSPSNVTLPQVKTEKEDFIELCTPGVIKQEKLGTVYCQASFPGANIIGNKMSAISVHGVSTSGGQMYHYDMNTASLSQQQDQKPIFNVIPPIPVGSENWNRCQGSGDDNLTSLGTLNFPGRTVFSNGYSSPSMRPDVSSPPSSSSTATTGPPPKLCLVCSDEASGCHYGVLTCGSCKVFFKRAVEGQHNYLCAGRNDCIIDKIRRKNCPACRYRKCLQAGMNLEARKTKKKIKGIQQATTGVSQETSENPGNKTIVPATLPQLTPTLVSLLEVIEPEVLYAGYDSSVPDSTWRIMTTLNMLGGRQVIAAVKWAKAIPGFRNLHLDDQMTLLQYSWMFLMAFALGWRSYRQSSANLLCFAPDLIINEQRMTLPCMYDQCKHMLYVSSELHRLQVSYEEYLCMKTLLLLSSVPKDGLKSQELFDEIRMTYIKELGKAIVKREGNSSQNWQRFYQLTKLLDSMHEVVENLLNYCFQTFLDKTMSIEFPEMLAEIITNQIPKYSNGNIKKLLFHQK
# How it was run: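 Cells were plated and rested 3-5 h at 37 C, compounds were added in titration and incubated 18 h, then CCF4 substrate was loaded for 2 h at RT before reading blue/green fluorescence. EC50 came from Hill-equation fitting.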
# [3] = qHTS assay for small molecule antagonists of peroxisome proliferator-activated receptor delta signaling (AID 588535; active means well fitted inhibition curve with a large enough effect in the signal ratio, with a control signal flat, not every such curve was filed as active; the % refers to the signal ratio;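 on max response: cells co-treated with a PPAR-delta agonist as stimulator during compound exposure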); details: HEK293T PPARd-UAS-bla, beta-lactamase FRET ratio, 18 h; 460 nm channel
# How it was run: (§1)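 Fluorescence from CCF4-loaded GeneBLAzer PPAR-delta-UAS-bla HEK293T cells (2 hrs RT loading) quantified reporter inhibition after an 18 hr, 37 C compound exposure across a titration.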
# [4] = biological target: Peroxisome proliferator-activated receptor delta (Homo sapiens) (UniProt Q03181); test: as above
# Chain of Peroxisome proliferator-activated receptor delta (Homo sapiens) (Q03181 whole entry, looked up): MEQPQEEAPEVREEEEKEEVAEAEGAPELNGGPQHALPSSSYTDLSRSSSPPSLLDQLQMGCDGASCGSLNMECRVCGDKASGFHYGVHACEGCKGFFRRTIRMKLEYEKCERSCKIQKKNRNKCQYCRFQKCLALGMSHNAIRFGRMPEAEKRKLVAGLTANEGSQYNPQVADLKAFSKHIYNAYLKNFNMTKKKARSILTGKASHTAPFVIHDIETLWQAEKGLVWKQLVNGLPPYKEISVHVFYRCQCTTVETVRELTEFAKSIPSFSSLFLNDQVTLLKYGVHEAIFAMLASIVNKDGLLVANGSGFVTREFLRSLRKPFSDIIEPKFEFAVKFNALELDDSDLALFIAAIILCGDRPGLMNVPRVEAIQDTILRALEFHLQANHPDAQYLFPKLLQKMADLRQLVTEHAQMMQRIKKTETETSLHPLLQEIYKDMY
# How it was run: as §1
# [5] = biological target: Peroxisome proliferator-activated receptor gamma (Homo sapiens) (UniProt P37231); test: qHTS assay for small molecule antagonists of peroxisome proliferator-activated receptor gamma signaling (AID 588537; active means well fitted inhibition curve with a large enough effect in the signal ratio, with a control signal flat, not every such curve was filed as active; the % refers to the signal ratio; further: potency means the concentration at half of the fitted maximal effect)
# Chain of Peroxisome proliferator-activated receptor gamma (Homo sapiens) (P37231 whole entry, looked up): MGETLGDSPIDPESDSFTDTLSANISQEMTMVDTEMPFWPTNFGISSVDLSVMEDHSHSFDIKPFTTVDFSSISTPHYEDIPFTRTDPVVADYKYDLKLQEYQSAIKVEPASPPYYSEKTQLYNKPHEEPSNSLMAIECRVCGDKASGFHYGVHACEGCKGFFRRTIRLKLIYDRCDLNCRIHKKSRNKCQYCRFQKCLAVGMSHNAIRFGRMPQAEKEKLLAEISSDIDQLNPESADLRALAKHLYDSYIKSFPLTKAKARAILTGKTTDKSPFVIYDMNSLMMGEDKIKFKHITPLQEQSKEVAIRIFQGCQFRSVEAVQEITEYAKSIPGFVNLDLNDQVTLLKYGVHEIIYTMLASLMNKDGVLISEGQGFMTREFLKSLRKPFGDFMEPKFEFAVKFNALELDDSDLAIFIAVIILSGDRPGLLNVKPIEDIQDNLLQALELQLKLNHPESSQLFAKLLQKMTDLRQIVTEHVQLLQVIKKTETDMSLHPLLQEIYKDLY
# How it was run: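 Fluorescence at 460 and 530 nm (405 nm excitation) reported beta-lactamase cleavage of CCF4 after 2 h room-temperature loading. HEK293 reporter cells in 1% charcoal/dextran-treated FBS had received compound and rosiglitazone for 16 h.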
# [6] = biological target: Vitamin D3 receptor (Homo sapiens) (UniProt P11473); test: qHTS assay for small molecule antagonists of vitamin D receptor signaling (AID 588541);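 further: receptor activated by calcitriol during compound treatment; series mostly up to about 77 µM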
# Chain of Vitamin D3 receptor (Homo sapiens) (P11473 whole entry, looked up): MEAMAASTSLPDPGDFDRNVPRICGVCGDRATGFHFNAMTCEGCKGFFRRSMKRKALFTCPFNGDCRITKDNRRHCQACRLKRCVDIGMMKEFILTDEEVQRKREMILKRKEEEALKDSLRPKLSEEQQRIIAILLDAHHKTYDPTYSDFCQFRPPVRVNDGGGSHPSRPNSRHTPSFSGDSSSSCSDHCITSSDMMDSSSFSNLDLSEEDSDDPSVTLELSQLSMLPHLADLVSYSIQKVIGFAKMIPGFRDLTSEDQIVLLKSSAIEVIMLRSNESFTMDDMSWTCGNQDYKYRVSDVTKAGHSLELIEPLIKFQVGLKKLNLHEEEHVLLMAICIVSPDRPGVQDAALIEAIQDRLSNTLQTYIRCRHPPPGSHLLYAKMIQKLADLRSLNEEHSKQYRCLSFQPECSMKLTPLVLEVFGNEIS
# How it was run: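 VDR-UAS-bla HEK293T cells in 2% charcoal-stripped FBS were stimulated with 1-alpha,25-dihydroxyvitamin D3 (3 nM final) plus compound for 16 h at 37 C. The beta-lactamase CCF4 readout was normalized to 50 nM agonist and DMSO, and Hill fits gave IC50.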
# [7] = biological target: Vitamin D3 receptor (Homo sapiens) (UniProt P11473); test: qHTS assay for small molecule agonists of vitamin D receptor signaling (AID 588543)
# How it was run: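 Measured: β-lactamase reporter activity (CCF4, 405 nm excitation, 460/530 nm emission) in HEK293T VDR-UAS-bla cells after 16 h compound exposure at 37 °C. Normalization against 50 nM 1α,25-dihydroxyvitamin D3 and DMSO; Hill-fit EC50.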
# [8] = qHTS assay for small molecule agonists of retinoid X receptor alpha signaling (AID 588544); details: HEK293T RXRa-UAS-bla, beta-lactamase reporter, 18 h; 530 nm emission; further: potency means the concentration at half of the fitted maximal effect
# [9] = biological target: Retinoic acid receptor RXR-alpha (Homo sapiens) (UniProt P19793); test: as above
# Chain of Retinoic acid receptor RXR-alpha (Homo sapiens) (P19793 whole entry, looked up): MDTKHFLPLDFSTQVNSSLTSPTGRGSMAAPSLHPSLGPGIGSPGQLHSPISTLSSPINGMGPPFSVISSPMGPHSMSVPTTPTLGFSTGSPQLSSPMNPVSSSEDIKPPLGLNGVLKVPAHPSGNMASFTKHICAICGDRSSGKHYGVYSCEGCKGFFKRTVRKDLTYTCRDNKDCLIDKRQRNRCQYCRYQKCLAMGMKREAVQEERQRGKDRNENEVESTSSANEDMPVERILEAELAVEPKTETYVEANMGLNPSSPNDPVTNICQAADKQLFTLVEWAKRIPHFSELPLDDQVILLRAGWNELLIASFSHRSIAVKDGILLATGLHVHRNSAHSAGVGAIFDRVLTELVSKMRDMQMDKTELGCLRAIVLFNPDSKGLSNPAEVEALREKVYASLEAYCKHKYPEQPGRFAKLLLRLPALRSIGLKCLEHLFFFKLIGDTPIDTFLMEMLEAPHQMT
# [10] = biological target: Thyroid hormone receptor beta (Homo sapiens) (UniProt P10828); test: qHTS assay for small molecule agonists of thyroid hormone receptor beta signaling (AID 588545)
# Chain of Thyroid hormone receptor beta (Homo sapiens) (P10828 whole entry, looked up): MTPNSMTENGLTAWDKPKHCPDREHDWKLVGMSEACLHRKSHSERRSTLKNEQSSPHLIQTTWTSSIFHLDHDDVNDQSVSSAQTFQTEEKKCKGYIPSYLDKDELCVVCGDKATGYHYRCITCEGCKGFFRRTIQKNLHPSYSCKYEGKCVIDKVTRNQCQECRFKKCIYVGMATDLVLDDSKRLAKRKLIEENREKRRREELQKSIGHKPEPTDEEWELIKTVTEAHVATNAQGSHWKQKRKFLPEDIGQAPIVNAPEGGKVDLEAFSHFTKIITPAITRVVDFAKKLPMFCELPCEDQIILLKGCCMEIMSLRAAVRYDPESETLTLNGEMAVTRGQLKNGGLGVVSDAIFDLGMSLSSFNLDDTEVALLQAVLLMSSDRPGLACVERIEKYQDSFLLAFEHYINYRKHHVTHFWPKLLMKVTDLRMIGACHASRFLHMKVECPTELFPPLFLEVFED
# How it was run: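 TR-UAS-bla GripTite HEK 293 cells (2500/well, medium with 2% charcoal/dextran FBS) were treated in agonist mode for 18 h at 37 C, titrated. Beta-lactamase was read by CCF4 ratio after 2 h; normalized to 10 nM T3 (100%) and DMSO, Hill-fitted for EC50 and efficacy.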
# [11] = biological target: Estrogen receptor (Homo sapiens) (UniProt P03372); test: qHTS assay for small molecule agonists of estrogen receptor alpha signaling (AID 588514); further: nearly all actives have a fitted effect of over 70% in size
# Chain of Estrogen receptor (Homo sapiens) (P03372 whole entry, looked up): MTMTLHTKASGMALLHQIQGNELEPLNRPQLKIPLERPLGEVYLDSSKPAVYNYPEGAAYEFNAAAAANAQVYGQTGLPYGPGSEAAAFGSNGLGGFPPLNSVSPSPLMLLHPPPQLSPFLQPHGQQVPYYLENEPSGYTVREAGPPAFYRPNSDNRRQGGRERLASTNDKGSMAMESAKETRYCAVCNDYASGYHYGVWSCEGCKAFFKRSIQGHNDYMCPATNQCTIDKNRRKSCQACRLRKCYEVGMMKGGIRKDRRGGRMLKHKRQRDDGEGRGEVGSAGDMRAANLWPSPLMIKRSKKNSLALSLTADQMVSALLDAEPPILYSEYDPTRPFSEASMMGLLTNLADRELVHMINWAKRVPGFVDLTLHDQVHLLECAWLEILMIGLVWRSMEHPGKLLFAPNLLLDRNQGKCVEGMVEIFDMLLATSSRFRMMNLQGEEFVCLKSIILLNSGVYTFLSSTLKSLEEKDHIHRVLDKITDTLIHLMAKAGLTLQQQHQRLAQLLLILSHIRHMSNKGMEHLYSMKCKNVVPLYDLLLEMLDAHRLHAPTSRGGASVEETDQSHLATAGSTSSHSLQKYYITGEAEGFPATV
# How it was run: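 Efficacy is expressed against 20 nM 17-beta-estradiol (100%) and DMSO basal (0%); EC50 from Hill equation. Assay: beta-lactamase reporter in ER-alpha-UAS-bla HEK 293 cells, 18 h compound incubation, CCF4 detection.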
# [12] = biological target: Glucocorticoid receptor (Homo sapiens) (UniProt P04150); test: qHTS assay for small molecule antagonists of glucocorticoid receptor signaling (AID 588533; active means well fitted inhibition curve with a large enough effect in the signal ratio, with a control signal flat, not every such curve was filed as active; the % refers to the signal ratio)
# How it was run: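 Antagonist-mode qHTS: compound titrations added to GRE-bla HeLa cells, then dexamethasone 2 nM final; 18 h, 37 C. CCF4 FRET fluorescence normalized to dexamethasone and DMSO; IC50 from Hill fit.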
# [13] = biological target: Peroxisome proliferator-activated receptor delta (Homo sapiens) (UniProt Q03181); test: qHTS assay for small molecule agonists of peroxisome proliferator-activated receptor delta signaling (AID 588534)
# How it was run: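 Agonist-mode qHTS; reporter cells, 5 hrs 37 C pre-incubation; compound titration, 18 hrs 37 C; CCF4 dye, 2 hrs RT; fluorescence read. EC50/efficacy via Hill fit.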
# [14] = biological target: Estrogen receptor (Homo sapiens) (UniProt P03372); test: qHTS assay for small molecule antagonists of estrogen receptor alpha signaling (AID 588513; active means well fitted curve in the direction sought with a large enough effect in the signal ratio, with a control signal flat, not every such curve was filed as active; the % refers to the signal ratio)
# How it was run: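 Antagonist-mode qHTS in ER-alpha-UAS-bla HEK 293 cells: compound titration, 0.5nM estradiol for 18 h, CCF4 fluorescence, Hill-derived IC50.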
# [15] = biological target: Peroxisome proliferator-activated receptor gamma (Homo sapiens) (UniProt P37231); test: qHTS assay for small molecule agonists of peroxisome proliferator-activated receptor gamma signaling (AID 588536; active means well fitted curve in the direction sought with a large enough effect in the signal ratio, with a control signal flat, not every such curve was filed as active; the % refers to the signal ratio)
# How it was run: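 This is an agonist-mode beta-lactamase reporter assay in HEK293 PPAR-gamma-UAS-bla cells with 1% charcoal/dextran FBS. Compound titrations ran 16 h at 37 C before CCF4 detection. EC50 and efficacy are Hill fits scaled to 2 uM rosiglitazone (100%) and DMSO basal.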
structure (smiles),measurement,setting,value
CS(=O)(=O)c1ccc(C(=O)C2C(=O)CCCC2=O)c([N+](=O)[O-])c1,outcome,[1],inactive
same,activation,[2],6.35% (inactive)
same,max response,[3],30.2%
same,Potency,[4],inactive
same,Potency,[5],inactive
same,Potency,[6],inactive
same,outcome,[7],inactive
same,max response,[8],11.3%
same,Potency,[9],17.8 µM (active)
same,outcome,[10],inactive
CC(C)Oc1cccc(NC(=O)c2ccccc2C(F)(F)F)c1,outcome,[11],inactive
same,activation,[2],-4.03% (inactive)
same,Potency,[12],inactive
same,outcome,[13],inactive
same,Potency,[6],inactive
same,outcome,[7],inactive
same,outcome,[10],inactive
CCCCC(CC)COC(=O)c1ccccc1C(=O)OCC(CC)CCCC (stereo not drawn),Potency,[14],inactive
same,outcome,[11],inactive
same,outcome,[1],inactive
same,activation,[2],0.194% (inactive) and -1.46% (inactive)
same,Potency,[12],inactive
same,outcome,[13],inactive
same,max response,[3],-2.79% and 33.6%
same,Potency,[4],inactive
same,outcome,[15],inactive
same,Potency,[5],inactive
same,Potency,[6],inactive
same,outcome,[7],inactive
same,max response,[8],-20.4% and -8.96%
same,Potency,[9],inactive
same,outcome,[10],inactive
O=c1cc(-c2ccccc2)oc2ccccc12,outcome,[13],inactive
Nc1ccccc1N,outcome,[13],inactive
S=c1[nH]c2ccccc2s1,outcome,[13],inactive
O=S(=O)(O)C(F)(F)C(F)(F)C(F)(F)C(F)(F)C(F)(F)C(F)(F)C(F)(F)C(F)(F)F,outcome,[15],inactive
same,Potency,[5],inactive
same,Potency,[6],inactive
same,outcome,[7],inactive
same,max response,[8],-11.4% and -1.61%
same,Potency,[9],inactive
same,outcome,[10],inactive
Nc1cccc2c(N)cccc12,activation,[2],-1.46% (inactive)
same,outcome,[13],inactive
same,max response,[3],0.56%
same,Potency,[4],inactive
CO/C=C(/C(=O)OC)c1ccccc1Oc1cc(Oc2ccccc2C#N)ncn1,activation,[2],-0.939% (inactive)
same,outcome,[13],inactive
same,Potency,[6],inactive
same,outcome,[7],inactive
same,outcome,[10],inactive
COc1ccccc1O,outcome,[13],inactive
[Cl][In]([Cl])[Cl],outcome,[13],inactive
CCCCCCCCCCCCCC(=O)OC(C)C,outcome,[13],inactive
C[C@]12C[C@H](O)[C@H]3[C@@H](CCC4=CC(=O)CC[C@@]43C)[C@@H]1CC[C@@H]2C(=O)CO,outcome,[13],inactive
CCCCOC(=O)c1ccccc1C(=O)OCc1ccccc1,activation,[2],3.04% (inactive) and 3.89% (inactive)
same,Potency,[12],inactive
same,outcome,[13],inactive
same,max response,[3],-18.4% and -2.86%
same,Potency,[4],inactive
same,outcome,[15],inactive
same,max response,[8],-17.6% and 5.59%
same,Potency,[9],inactive
same,outcome,[10],inactive
Cc1ccc(N)cc1O,outcome,[13],inactive
CCCCCCCCOc1ccc(C(=O)c2ccccc2)c(O)c1,outcome,[13],inactive
O=C1NS(=O)(=O)c2ccccc21,outcome,[13],inactive
CCCCCCCCCC(CC)c1ccc(S(=O)(=O)O)cc1 (stereo not drawn),activation,[2],8.71% (inactive) and 0.614% (inactive)
same,Potency,[12],inactive
same,outcome,[13],inactive
same,max response,[3],-20.6% and 1.67%
same,Potency,[4],inactive
same,outcome,[15],inactive
same,Potency,[5],inactive
same,max response,[8],2.78% and -0.585%
same,Potency,[9],inactive
same,outcome,[10],inactive
CCCOC(=O)c1ccc(O)cc1,outcome,[13],inactive
CC(C)(C)C(O)C(Oc1ccc(Cl)cc1)n1cncn1 (stereo not drawn),outcome,[15],inactive
same,Potency,[5],inactive
same,Potency,[6],inactive
same,outcome,[7],inactive
CCCCCCCCCCCCCCCC[N+](C)(C)C,activation,[2],4.02% (inactive)
same,Potency,[12],inactive
same,outcome,[13],inactive
same,max response,[3],-6.14%
same,Potency,[4],inactive
same,Potency,[5],inactive
same,Potency,[6],inactive
same,outcome,[7],inactive
Nc1ccc(O)c([N+](=O)[O-])c1,outcome,[13],inactive
Nc1nc2ccc([N+](=O)[O-])cc2s1,outcome,[13],inactive
CN1C(=O)c2ccccc2C1=O,outcome,[13],inactive
C=CCNC(N)=S,outcome,[13],inactive
ClC1=C(Cl)[C@]2(Cl)[C@@H]3[C@@H]4C[C@@H]([C@H]5O[C@@H]45)[C@@H]3[C@@]1(Cl)C2(Cl)Cl,activation,[2],-15% (inactive)
same,Potency,[12],inactive
same,outcome,[13],inactive
same,max response,[3],34.4%
same,Potency,[4],inactive
same,Potency,[6],inactive
same,outcome,[7],inactive
same,outcome,[10],inactive
CN(C)c1ccc(N=NS(=O)(=O)O)cc1,outcome,[13],inactive
CCCCC(CC)COC(=O)c1ccc(N(C)C)cc1 (stereo not drawn),outcome,[13],inactive
CC(C)C(C)(C)C(C)(C)C(C)(C)S,outcome,[13],inactive
O=C(O)c1cc(Oc2ccc(C(F)(F)F)cc2Cl)ccc1[N+](=O)[O-],Potency,[12],inactive
same,outcome,[15],inactive
same,max response,[8],11.8%
same,Potency,[9],inactive
same,outcome,[10],inactive
CC(C)(C)c1ccc(O)c(O)c1,outcome,[13],inactive
OCc1c[nH]c2ccccc12,outcome,[13],inactive
O=C(NO)c1ccccc1,outcome,[13],inactive
CC1=NN(c2ccccc2)C(=O)C1,outcome,[13],inactive
Brc1ccccc1-c1ccccc1,outcome,[13],inactive
COC(=O)c1c(Cl)c(Cl)c(C(=O)OC)c(Cl)c1Cl,outcome,[13],inactive
COc1ccc(C(c2ccc(OC)cc2)C(Cl)(Cl)Cl)cc1,activation,[2],4.73% (inactive) and 3.18% (inactive) and 4.31% (inactive)
same,outcome,[13],inactive
same,outcome,[15],inactive
same,Potency,[5],inactive and 28.2 µM (active)
same,Potency,[6],inactive
same,outcome,[7],inactive
same,outcome,[10],inactive
CN(C)NC(=O)CCC(=O)O,outcome,[13],inactive
same,max response,[3],-12.7% and 32.6%
same,Potency,[4],inactive
same,outcome,[15],inactive
same,Potency,[5],inactive
same,Potency,[6],inactive
same,outcome,[7],inactive
same,max response,[8],6.92% and -25.6%
same,Potency,[9],inactive
same,outcome,[10],inactive
